Mac1 fbg enh: enhancers of human CD11b/CD18 binding to fibrinogen; P05107+P11215; K562 CD11b/CD18 adhesion to fibrinogen, ATPlite luminescence; activation, % at 10 µM; 93,000 tested, 0.07% active;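 active = 10 µM primary screen giving 50% or more activity, confirmed by 40% or more on retest at that dose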
Target sequence (P05107 whole entry, looked up, other chains not shown): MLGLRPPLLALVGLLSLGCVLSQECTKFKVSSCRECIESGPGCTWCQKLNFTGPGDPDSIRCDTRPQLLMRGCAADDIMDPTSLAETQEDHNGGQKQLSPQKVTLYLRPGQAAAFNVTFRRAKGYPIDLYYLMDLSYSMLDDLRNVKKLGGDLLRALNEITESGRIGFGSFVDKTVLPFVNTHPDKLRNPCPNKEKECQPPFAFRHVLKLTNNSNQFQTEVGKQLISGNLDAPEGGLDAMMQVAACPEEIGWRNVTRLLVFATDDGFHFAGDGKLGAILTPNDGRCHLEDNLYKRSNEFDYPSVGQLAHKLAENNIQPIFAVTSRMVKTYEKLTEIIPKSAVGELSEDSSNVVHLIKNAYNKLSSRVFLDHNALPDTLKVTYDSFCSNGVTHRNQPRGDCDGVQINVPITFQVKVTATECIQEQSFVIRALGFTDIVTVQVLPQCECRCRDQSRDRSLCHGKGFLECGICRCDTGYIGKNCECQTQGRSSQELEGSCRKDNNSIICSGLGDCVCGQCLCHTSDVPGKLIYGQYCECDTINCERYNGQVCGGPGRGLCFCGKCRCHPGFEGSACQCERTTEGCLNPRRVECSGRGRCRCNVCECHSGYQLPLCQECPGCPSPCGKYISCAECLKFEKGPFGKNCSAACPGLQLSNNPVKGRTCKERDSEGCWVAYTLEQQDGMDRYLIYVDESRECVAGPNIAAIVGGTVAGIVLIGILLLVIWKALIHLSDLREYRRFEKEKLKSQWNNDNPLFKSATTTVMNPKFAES
CD11b adhes inh: blocks human CD11b/CD18 adhesion to fibrinogen | K562 CD11b/CD18 adhesion to fibrinogen, ATPlite luminescence; Mn2+ added to activate the integrin | 93,000 tested, 0.54% active | P05107+P11215 | inhibition, % at 10 µM;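 active = primary inhibition of 50% or more at 10 µM, then 40% or more on retest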
CYP2C9 inh: human CYP2C9 inhibition; P11712; inhibition, % at 5 µM; 96,000 tested, 20% active; CYP2C9 Supersomes, luciferin-H conversion, luminescence;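 active = blocking of liver enzyme CYP2C9 beyond about 50% at 5 µM, limit read from the data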
CYP2C19 act: activators of human cytochrome P450 2C19; recombinant CYP2C19, luciferin-H EGE luminescence; active compounds read high; 0 = fully inhibited enzyme, 1 = untreated enzyme; 96,000 tested, under 10 active; activation factor at 5 µM; P33261; AID 1025;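 active = activation factor of at least 2 at 5 µM in the primary screen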
CYP2C19 inh: human CYP2C19 inhibition. 96,000 tested, 21% active. CYP2C19 Supersomes, luciferin-H EGE luminescence, 30 min. inhibition, % at 5 µM;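 active = CYP2C19 inhibition above a set limit at 5 µM in the primary screen, cut at about 50% in these data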
CYP2C9 act: activators of human CYP2C9. recombinant CYP2C9, luciferin-H conversion, luminescence; active compounds read high; factor 1 = untreated enzyme, 0 = blocked. P11712. activation factor at 5 µM. 96,000 tested, 1.4% active. AID 1024;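 active = activation factor of 2 or more for CYP2C9 at a 5 µM dose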
Of the large screens only hits and unclear results are named; the others gave an inactive call. A selection: hits, their analogues and other compounds. The true share with any hit is near 28%.

Cc1ccc2cc(C(c3nnnn3C(C)(C)C)N3CCCC3)c(=O)[nH]c2c1C (centres undefined)	none
COc1ccc(C(=O)n2c(SC)nc3cc4c(cc32)OCCO4)cc1	CYP2C9 inh 54
CCS(=O)(=O)N1CCCC(C(=O)NCc2ccc3c(c2)OCO3)C1 (centres undefined)	none (no result: Mac1 fbg enh, CD11b adhes inh)
COc1cccc(CNC(=O)Cn2c(=O)oc3ccccc32)c1OC	CYP2C19 inh 66
CC(C)(C)C(=O)Nc1ncc(C(F)(F)F)cc1Cl	none
CCN(CC)CCCN(Cc1cc2cc(OC)c(OC)cc2[nH]c1=O)C(=O)Nc1ccccc1	none
N#CCOC(=O)c1sccc1-n1cccc1	CYP2C9 act 2 (no result: Mac1 fbg enh, CD11b adhes inh)
CC1=C(C)[N+](=O)C2CCCCC2N1[O-] (centres undefined)	none
Cc1ccc(C(=O)NC(N2CCCC2)C(Cl)(Cl)Cl)cc1 (centres undefined)	CYP2C19 inh 69 (no result: Mac1 fbg enh, CD11b adhes inh)
COC(=O)c1c(C(=O)OC)c2cc(C)ccn2c1Cl	CYP2C9 inh 54.1
Cc1ccc(S(=O)(=O)N2Cc3ccccc3CC2C(=O)Nc2cc(C)on2)cc1 (centres undefined)	CYP2C9 inh 84.6, CYP2C19 inh 82.8
CCOC(=O)c1sc(NC(=O)C2C3C=CC(C3)C2C(=O)O)nc1C (centres undefined)	none
O=C(c1ccc(Br)o1)N1CCN(c2ccc3nnc(-c4ccc(F)cc4)n3n2)CC1	CYP2C9 inh 67
CCOc1ccc(S(=O)(=O)Nc2cc(OC)c(OC)cc2C(=O)O)cc1	CYP2C9 inh 73
CCCOP(=O)(OCCC)C(Nc1ccc(C(C)C)cc1)c1ccc([N+](=O)[O-])cc1 (centres undefined)	none
Cc1csc(NC(=O)CSc2ncnc3c2cnn3-c2ccccc2Cl)n1	CYP2C9 inh 90, CYP2C19 inh 90
COc1cc(C2c3c(-c4ccccc4)n[nH]c3C(=O)N2c2ccccc2)ccc1O (centres undefined)	CYP2C9 inh 92, CYP2C19 inh 77
CC(C)(C)OC(=O)N1CCC[C@H]1c1nnc(SCc2c(Cl)cccc2Cl)o1	CYP2C9 inh 78, CYP2C19 inh 71
CCOCCCNC(=O)Cn1cc2c(n1)CCCCC2	none
NC(=O)C1(N2CCCCC2)CCN(Cc2nc3ccccc3c(=O)[nH]2)CC1	none
O=c1[nH]c(=O)n(Cc2ccco2)c2c1C(C(F)(F)F)(C(F)(F)F)N=C(Cc1ccccc1)N2	CYP2C9 inh 76 (no result: Mac1 fbg enh, CD11b adhes inh)
CCOc1[nH]n(-c2ccc(Cl)cc2)c(=O)c1C=Nc1ccc(C)cc1	none
Cc1ccsc1C(=O)OCc1nc2ccccc2c(=O)[nH]1	CYP2C9 inh 87, CYP2C19 inh 72
Cc1cccc(C)c1N1C(=O)C2ON(c3ccccc3)C(c3ccncc3)C2C1=O (centres undefined)	CYP2C9 inh 100, CYP2C19 inh 100
Cc1nn(C(C)C(=O)NCC2CCCO2)c(=O)c2cc3occc3n12 (centres undefined)	none
CN(C)c1ccc(C(=O)c2ccccc2C(=O)O)c(O)c1	none
COc1cccc(CSc2nc3ccccc3cc2C=O)c1	CYP2C9 inh 64.1
O=C(CCCCn1c(=O)[nH]c2ccsc2c1=O)NCc1ccc2c(c1)OCO2	CYP2C9 inh 60
N#CC(C#N)=C/C(C#N)=C(/N)N1CCN(c2ccc(Cl)cc2)CC1	none (no result: Mac1 fbg enh, CD11b adhes inh)
COc1ccc(OC)c(S(=O)(=O)N(C)CC(=O)N2CCN(c3ccc(F)cc3)CC2)c1	none
O=C1C(Cl)=C(N2CCCCC2)C(=O)N1c1ccccc1	none
Cc1nc2c(-c3ccc(F)cc3)c(C)nn2c(C)c1CCC(=O)N1CCOCC1	CYP2C19 inh 51
Cc1ccc(NC(=O)CC2C(=O)NC3CCCCC3N2C(=O)c2ccc(F)cc2)cc1C (centres undefined)	CYP2C9 inh 64
Cc1cccc2cc(/C=N/NC(=O)CN3CCOCC3)c(Cl)nc12	none
O=C(Cn1[nH]c(=O)c2ccccc2c1=O)NCc1cccnc1	CYP2C9 inh 63
CCCCn1c(SCC(=O)NCc2ccco2)nc2c(sc3ccccc32)c1=O	CD11b adhes inh 53.7, CYP2C9 inh 73.6
O=C1CSC(c2cn(-c3ccccc3)nc2-c2cccs2)N1Cc1ccccc1 (centres undefined)	none
N#CCCN(C(=O)COC(=O)c1ccc2c(c1)NC(=O)CS2)c1ccc2c(c1)OCCO2	none
Cc1ccc(Cc2nc(-c3ccccn3)no2)cc1	none (no result: Mac1 fbg enh, CD11b adhes inh)

Bioassay records from PubChem BioAssay.
